Cytotoxicity call data for 64 compounds are collected here from the antibiotic and cytotoxicity screens of Wong et al. (2023).

The whole screen tested about 39,000 compounds, of which about 1,500 (3.8%) were called active. This excerpt belongs to a sample that is enriched for actives.

For the assay, the system named is HSkMC (human skeletal muscle cells). The assay can be described thus: cytotoxicity call (relative viability < 0.9). To be noted: 10 µM.
Regarding `C[C@@H]1CCCCO[C@@H](CN(C)S(=O)(=O)c2ccccc2)[C@H](C)CN([C@@H](C)CO)C(=O)c2cc(NS(=O)(=O)c3cn(C)cn3)ccc2O1`, the cytotoxicity call is “inactive”.

Take `C[C@H]1CCCCO[C@@H](CN(C)C(=O)c2ccccc2)[C@@H](C)CN([C@@H](C)CO)C(=O)c2cc(NC(=O)Nc3ccc(C(F)(F)F)cc3)ccc2O1`: the cytotoxicity call is “inactive”.

Turning to `C[C@@H]1CN([C@@H](C)CO)C(=O)c2cc(NC(=O)Nc3ccc(C(F)(F)F)cc3)ccc2O[C@@H](C)CCCCO[C@@H]1CN(C)Cc1ccc(C(F)(F)F)cc1`, the cytotoxicity call is “inactive”.

For `C[C@H]1CN([C@@H](C)CO)C(=O)c2cc(Br)cnc2O[C@@H]1CN(C)Cc1cccc(C(=O)O)c1`, the cytotoxicity call was “inactive”.

Turning to `COc1ccc(S(=O)(=O)N2C[C@H](O)COC[C@@H]3O[C@@H](CC(=O)NCCCN(C)C)CC[C@H]32)cc1`, the cytotoxicity call is “inactive”.

For the compound `CCc1c(C)c2cc3c(-c4ccccc4)coc3cc2oc1=O`, the cytotoxicity call is “inactive”.

As to `C[C@H]1CN([C@@H](C)CO)C(=O)c2c(c3ccccc3n2C)-c2ccccc2CO[C@@H]1CN(C)S(=O)(=O)c1ccc(Cl)cc1`, the cytotoxicity call is “inactive”.

In the case of `O=C(O)CN1Cc2ccccc2C1=O`, the cytotoxicity call was “inactive”.

As to `CCCNC(=O)[C@@]1(Sc2ccc(C)cc2)CC(=O)N(Cc2ccccc2C(F)(F)F)[C@@H]1c1ccc(CO)cc1`, the cytotoxicity call was “inactive”.

Take `C[C@@H](NC(=O)C[C@H]1C=C[C@H](NC(=O)CN2CCOCC2)[C@@H](CO)O1)c1ccccc1`: the cytotoxicity call is “inactive”.

As to `COc1cccc(C#Cc2ccc([C@H]3[C@H]4CN(S(=O)(=O)c5ccccc5C)CC(=O)N4[C@H]3CO)cc2)c1`, the cytotoxicity call is “inactive”.

With `C[C@H](CO)N1C[C@H](C)[C@@H](CN(C)C(=O)Nc2cccc3ccccc23)Oc2ccc(NC(=O)Nc3cccc4ccccc34)cc2CC1=O`, the cytotoxicity call is “active”.

For the compound `C[C@@H]1CN([C@H](C)CO)C(=O)Cc2cc(NS(=O)(=O)c3cn(C)cn3)ccc2O[C@H]1CN(C)CC1CC1`, the cytotoxicity call was “inactive”.

Regarding `CC(C)NC(=O)Nc1ccc2c(c1)CC(=O)N([C@@H](C)CO)C[C@H](C)[C@@H](CN(C)C(=O)NC1CCCCC1)O2`, the cytotoxicity call is “inactive”.

`CC(C)NC(=O)N(C)C[C@@H]1Oc2ccc(NS(=O)(=O)c3ccccc3)cc2CC(=O)N([C@@H](C)CO)C[C@@H]1C`: the cytotoxicity call is “inactive”.

With `N[C@H](C(=O)O)[C@@H](OCc1ccccc1)C(=O)O`, the cytotoxicity call was “inactive”.

With `O=C(C[C@@H]1CC[C@H]2[C@@H](COC[C@H](O)CN2Cc2ccccc2F)O1)N[C@H]1CCN(Cc2ccccc2)C1`, the cytotoxicity call is “inactive”.

Take `OCc1ccccc1-c1ccccc1`: the cytotoxicity call is “inactive”.

In the case of `COCCOC(=O)N1C(=O)[C@@]2(c3cc(C#Cc4ccc(OC)cc4)ccc31)[C@H](c1ccc(O)cc1)N1[C@H](c3ccccc3)[C@H](c3ccccc3)OC(=O)[C@H]1[C@@H]2C(=O)NC[C@H](O)c1ccccc1`, the cytotoxicity call is “inactive”.

Take `Cc1noc(C)c1NC(=O)Nc1ccc2c(c1)C(=O)N([C@H](C)CO)C[C@@H](C)[C@H](CN(C)C(=O)Nc1cccc3ccccc13)OCCCC[C@@H](C)O2`: the cytotoxicity call was “inactive”.

Regarding `C[C@H](CO)N1C[C@H](C)[C@@H](CN(C)C(=O)Nc2ccc(C(F)(F)F)cc2)Oc2ccc(NC(=O)Nc3ccc(C(F)(F)F)cc3)cc2CC1=O`, the cytotoxicity call is “inactive”.

For `C[C@H]1CCCCO[C@H](CN(C)Cc2ccc(C(F)(F)F)cc2)[C@@H](C)CN([C@@H](C)CO)C(=O)c2cc(NS(=O)(=O)c3ccc(F)cc3)ccc2O1`, the cytotoxicity call is “inactive”.

`C[C@H](CO)N1C[C@H](C)[C@@H](CN(C)Cc2ccc(C(F)(F)F)cc2)OCc2ccccc2-c2c(n(C)c3ccccc23)C1=O`: the cytotoxicity call was “inactive”.

Regarding `C[C@H]1CCCCO[C@H](CN(C)C(=O)Nc2cccc3ccccc23)[C@@H](C)CN([C@@H](C)CO)C(=O)c2cc(NC(=O)c3ccncc3)ccc2O1`, the cytotoxicity call was “inactive”.

On to `C[C@H](CO)N1C[C@H](C)[C@@H](CN(C)Cc2ccc(-c3ccccc3)cc2)Oc2ccc(NC(=O)Nc3ccccc3)cc2C1=O`, for which the cytotoxicity call was “inactive”.

Turning to `C[C@@H]1CN([C@@H](C)CO)C(=O)c2cc(NC(=O)Nc3ccc(C(F)(F)F)cc3)ccc2O[C@@H]1CN(C)Cc1ccc(C(=O)Nc2ccccc2N)cc1`, the cytotoxicity call was “inactive”.

With `Cc1ccc(S(=O)(=O)Nc2ccc3c(c2)C(=O)N([C@H](C)CO)C[C@H](C)[C@H](CN(C)Cc2ccc(Cl)c(Cl)c2)OCCCC[C@H](C)O3)cc1`, the cytotoxicity call is “inactive”.

Regarding `CC12CC3(C)CC(C)(C1)CC(C/N=C/c1ccc(O)cc1)(C2)C3`, the cytotoxicity call was “inactive”.

For the compound `COc1ccc(CN(C)C[C@H]2OCCCC[C@@H](C)Oc3ccc(NS(=O)(=O)c4ccc(OC)cc4)cc3C(=O)N([C@@H](C)CO)C[C@H]2C)cc1`, the cytotoxicity call is “inactive”.

Take `C[C@H]1CN([C@@H](C)CO)C(=O)c2cccc(NC(=O)c3ccc(-c4nccs4)cc3)c2O[C@H]1CN(C)Cc1ccc(Oc2ccccc2)cc1`: the cytotoxicity call is “inactive”.

For the compound `C[C@H]1CN([C@@H](C)CO)C(=O)c2ccccc2-c2ccccc2CO[C@H]1CN(C)Cc1ccc(C(F)(F)F)cc1`, the cytotoxicity call was “inactive”.

Turning to `C[C@H](CO)N1C[C@H](C)[C@@H](CN(C)C(=O)NC2CCCCC2)Oc2ccc(NC(=O)Nc3cccc4ccccc34)cc2C1=O`, the cytotoxicity call was “inactive”.

Consider `COc1ccc(S(=O)(=O)Nc2ccc3c(c2)CC(=O)N([C@@H](C)CO)C[C@H](C)[C@@H](CN(C)Cc2ccc(Oc4ccccc4)cc2)O3)cc1`, for which the cytotoxicity call was “active”.

Consider `COc1ccccc1C#Cc1ccc2c(c1)O[C@H](CN(C)Cc1cncnc1)[C@H](C)CN([C@@H](C)CO)S2(=O)=O`, for which the cytotoxicity call was “inactive”.

Regarding `C[C@@H]1CCCCO[C@H](CN(C)Cc2ccccc2)[C@@H](C)CN([C@@H](C)CO)C(=O)c2cc(NC(=O)Nc3ccc(C(F)(F)F)cc3)ccc2O1`, the cytotoxicity call is “active”.

Regarding `C[C@H](CO)N1C[C@H](C)[C@H](CN(C)C(=O)Nc2cccc3ccccc23)Oc2c(NS(=O)(=O)c3ccc(Cl)cc3)cccc2C1=O`, the cytotoxicity call was “inactive”.

With `COc1ccc([Si](C)(C)[C@@H]2[C@@H](CCn3cc(CCO)nn3)O[C@]3(C(=O)N(Cc4cccc(N5C(=O)c6cccc7cccc5c67)c4)c4ccccc43)[C@H]2C)cc1`, the cytotoxicity call is “active”.

For the compound `C[C@H](CO)N1C[C@H](C)[C@@H](CN(C)S(C)(=O)=O)Oc2ccc(NC(=O)Nc3ccc(C(F)(F)F)cc3)cc2CC1=O`, the cytotoxicity call was “inactive”.

On to `COc1ccc2c3c([nH]c2c1)[C@H](CO)N(Cc1ccncc1)C[C@]13CCN(CC1)Cc1ccc(cc1)-c1ccccn1`, for which the cytotoxicity call is “inactive”.

As to `C[C@@H]1CN([C@H](C)CO)S(=O)(=O)c2ccc(C#CCN(C)C)cc2O[C@@H]1CN(C)S(C)(=O)=O`, the cytotoxicity call is “inactive”.

`C[C@@H]1CCCCO[C@H](CN(C)C(=O)CCC(F)(F)F)[C@@H](C)CN([C@H](C)CO)C(=O)c2cc(NC(=O)c3ccccc3)ccc2O1`: the cytotoxicity call is “inactive”.

In the case of `COc1ccc2c3c(n(c2c1)C)[C@@H](CO)N(C[C@]13CCN(CC1)S(=O)(=O)C)C(=O)CN(C)C`, the cytotoxicity call was “inactive”.

For the compound `C[C@H]1CN([C@@H](C)CO)C(=O)c2cc(NC(=O)C3CC3)ccc2O[C@H]1CN(C)Cc1ccc2c(c1)OCO2`, the cytotoxicity call is “inactive”.

For `CN(C)CCCNC(=O)C[C@@H]1CC[C@H](NS(=O)(=O)c2ccccc2)[C@@H](CO)O1`, the cytotoxicity call was “inactive”.

As for `Cc1ccc(S(=O)(=O)Nc2ccc3c(c2)C(=O)N([C@@H](C)CO)C[C@@H](C)[C@@H](CN(C)C(=O)Nc2ccc(C(F)(F)F)cc2)O3)cc1`, the cytotoxicity call is “inactive”.

`CC(C)=CCCC(C)(O)C1CC=C(C)CC1` (centres undefined): the cytotoxicity call was “active”.

Turning to `COc1ccc2c3c([nH]c2c1)[C@@H](CO)N(CC1CCCCC1)C[C@]13CCN(CC1)C(=O)Nc1cccc(c1)F`, the cytotoxicity call was “active”.

Turning to `C[C@@H]1CN([C@@H](C)CO)C(=O)c2cc(NS(=O)(=O)c3ccc(Cl)cc3)ccc2O[C@@H]1CN(C)Cc1ccc(Oc2ccccc2)cc1`, the cytotoxicity call is “active”.

With `O=C(c1cnc2ccccc2c1)C1CC1`, the cytotoxicity call was “inactive”.

As for `COc1ccccc1CN(C)C[C@@H]1OCc2ccccc2-c2c(n(C)c3ccccc23)C(=O)N([C@H](C)CO)C[C@@H]1C`, the cytotoxicity call was “inactive”.

Regarding `COc1ccc(NC(=O)N(C)C[C@@H]2Oc3ccc(NC(=O)CCCCCC(=O)Nc4ccccc4N)cc3CC(=O)N([C@H](C)CO)C[C@H]2C)cc1`, the cytotoxicity call was “inactive”.

Regarding `NS(=O)(=O)OC[C@H]1C[C@@H](Nc2ccnc3cc(-c4cccc(SC(F)(F)F)c4)nn23)[C@H](O)[C@@H]1O`, the cytotoxicity call is “active”.

Regarding `COc1ccc(CN(C)C[C@H]2OCCCC[C@@H](C)Oc3ccc(NS(=O)(=O)c4ccc(OC)cc4)cc3C(=O)N([C@H](C)CO)C[C@H]2C)cc1`, the cytotoxicity call was “inactive”.

For `Cc1ccc(S(=O)(=O)Nc2ccc3c(c2)C(=O)N([C@@H](C)CO)C[C@@H](C)[C@H](CN(C)C(=O)Nc2ccc(C(F)(F)F)cc2)O3)cc1`, the cytotoxicity call was “inactive”.

Take `C[C@@H]1CN([C@H](C)CO)C(=O)Cc2cc(NS(=O)(=O)c3ccc(Cl)cc3)ccc2O[C@@H]1CN(C)Cc1ccc(Cl)c(Cl)c1`: the cytotoxicity call was “active”.

`C[C@H](CO)N1C[C@H](C)[C@H](CN(C)Cc2ccc(Oc3ccccc3)cc2)Oc2cc(-c3ccncc3)ccc2S1(=O)=O`: the cytotoxicity call was “inactive”.

For the compound `Cc1ccc(S(=O)(=O)N(C)C[C@@H]2Oc3ccc(NC(=O)Nc4ccc(C(F)(F)F)cc4)cc3CC(=O)N([C@H](C)CO)C[C@@H]2C)cc1`, the cytotoxicity call is “active”.

In the case of `COc1ccc(NC(=O)N(C)C[C@@H]2Oc3ncc(C#C[C@H](C)O)cc3C(=O)N([C@H](C)CO)C[C@@H]2C)cc1`, the cytotoxicity call is “inactive”.

In the case of `COc1ccc(NC(=O)N(C)C[C@H]2Oc3ccc(NS(C)(=O)=O)cc3C(=O)N([C@H](C)CO)C[C@H]2C)cc1`, the cytotoxicity call is “inactive”.

As for `COc1ccc(NC(=O)Nc2ccc3c(c2)CC(=O)N([C@@H](C)CO)C[C@@H](C)[C@H](CN(C)Cc2ccc(Oc4ccccc4)cc2)O3)cc1`, the cytotoxicity call is “active”.

On to `C[C@@H]1CN([C@H](C)CO)C(=O)c2cccc(NC(=O)Nc3cccc4ccccc34)c2O[C@@H]1CN(C)C(=O)Nc1ccccc1`, for which the cytotoxicity call is “inactive”.

Turning to `C[C@@H]1CN([C@H](C)CO)C(=O)c2cc(NS(=O)(=O)c3ccc(F)cc3)ccc2O[C@H]1CN(C)Cc1ccncc1`, the cytotoxicity call is “inactive”.

Turning to `C[C@@H]1CN([C@H](C)CO)C(=O)c2cccc(NC(=O)CCCCCC(=O)Nc3ccccc3N)c2O[C@H]1CN(C)Cc1ccccc1`, the cytotoxicity call is “inactive”.

Take `C[C@H]1CN([C@@H](C)CO)C(=O)c2cc(/C=C/c3ccccc3)cnc2O[C@@H]1CN(C)S(=O)(=O)c1cn(C)cn1`: the cytotoxicity call is “inactive”.
